Source: PubChem (National Center for Advancing Translational Sciences (NCATS))
A selection: hits, their analogues and other compounds. The true share with any hit is near 7.2%.
SNCA expr inhib = inhibitors of alpha-synuclein (SNCA) gene expression; actives 0.17% (n = 140,000); AID 1671194; Potency, µM (doses to about 57.2 µM), without a hit: at the top dose activity change, negative = inhibition, usual class: inhibitors; HEK-293 SNCA-luciferase knock-in, luminescence, 24 h;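 further: plate controls were DMSO cells for no effect and cell-free wells for full effect; nearly all actives have a fitted effect of over 45% in size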
HEK293 tox = cytotoxic compounds in HEK 293 cells; HEK 293 viability, ATP luminescence (CellTiter-Glo), 48-72 h; Potency, µM (top dose mostly 115 µM), without a hit: top-dose activity change, negative = cytotoxicity, actives largely listed as inhibitors; actives 6.6% (n = 94,000); AID 1345083; further: on the % scale 0 is the no-effect control and ±100 the full control effect; nearly all actives have a fitted effect of over 60% in size
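Luminescence from cellular ATP, measured with CellTiter-Glo, indicates HEK 293 viability. Cells plated at 250 cells/well are treated with compound for 48 or 72 hr at 37 degree Celsius before reagent addition.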
3T3 cytotox = cytotoxic compounds in NIH 3T3 cells; NIH 3T3 viability, CellTiter-Glo ATP luminescence, 48-72 h; Potency, µM (titrated, usually from 96.7 µM), without a hit: top-dose activity change, negative = cytotoxicity, hits mostly inhibitors; actives 4.3% (n = 94,000); AID 1345082; further: on the % scale 0 is the no-effect control and ±100 the full control effect; nearly all actives have a fitted effect of over 55% in size
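Cytotoxicity is measured as loss of cellular ATP: NIH 3T3 cells (400/well) are exposed to compound for 48 or 72 hr at 37 °C, then CellTiter-Glo luminescence is imaged after 10 min at room temperature.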
NPR1 antag = antagonists of human natriuretic peptide receptor Npr1; HEK293 hNpr1 GloSensor cGMP, ANP-stimulated luminescence; Potency, µM (titrated, usually from 46.3 µM), without a hit: top-dose activity change, negative = inhibition, most hits filed as inhibitors; actives 1.6% (n = 76,000); AID 1347048; calls by dose curve; further: on the % scale 0 is the no-effect control and ±100 the full control effect; nearly all actives have a fitted effect of over 60% in size
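HEK293 cells stably expressing human Npr1 and cGMP GloSensor pGS-40F, loaded 2 h with 2% GloSensor reagent, given compound 30 min at room temperature. Luminescence read before and 20 min after 0.1 nM hNppA.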
SNCA viab count = reduces viability of HEK-293 SNCA reporter cells; actives 0.12% (n = 150,000); Potency, µM (series often up to 57.1 µM), without a hit: at the top dose activity change, negative = cytotoxicity, most hits filed as cytotoxic; HEK-293-SNCA-luc viability, GF-AFC fluorescence, 24 h;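 further: 0% = DMSO-treated cells and -100% = medium-only wells without cells; nearly all actives have a fitted effect of over 30% in size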
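HEK-293-SNCA-luc cells (1500/well) plated 24 h, then exposed 24 h to a dilution series; GF-AFC added 30 min at 37C, fluorescence 405/540 nm; normalised to medium-only and DMSO wells, Hill fit.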
FLuc inh = blocks purified firefly luciferase enzyme activity; purified P. pyralis luciferase, luminescence, biochemical; Potency, µM (titrated, usually from 115 µM), most hits filed as inhibitors; AID 1347043; P08659; actives 2.5% (n = 76,000); further: on the % scale 0 is the no-effect control and ±100 the full control effect; nearly all actives have a fitted effect of over 65% in size
Target sequence (P08659 whole entry, looked up): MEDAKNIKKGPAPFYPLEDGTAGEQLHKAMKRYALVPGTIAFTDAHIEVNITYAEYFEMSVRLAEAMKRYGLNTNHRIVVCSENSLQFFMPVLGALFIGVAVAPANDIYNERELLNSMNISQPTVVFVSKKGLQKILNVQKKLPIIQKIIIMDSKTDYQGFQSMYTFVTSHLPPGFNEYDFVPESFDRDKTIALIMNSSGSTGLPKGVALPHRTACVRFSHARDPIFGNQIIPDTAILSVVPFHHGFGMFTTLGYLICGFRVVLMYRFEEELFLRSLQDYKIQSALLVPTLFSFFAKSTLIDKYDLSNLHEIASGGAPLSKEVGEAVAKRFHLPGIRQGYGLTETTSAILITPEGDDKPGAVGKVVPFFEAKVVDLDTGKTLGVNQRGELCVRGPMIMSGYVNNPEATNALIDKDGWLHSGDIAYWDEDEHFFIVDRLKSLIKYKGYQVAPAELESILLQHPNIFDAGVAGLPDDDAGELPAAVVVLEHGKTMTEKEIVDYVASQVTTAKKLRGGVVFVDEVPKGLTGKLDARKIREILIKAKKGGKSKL
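Purified P. pyralis luciferase (10nM final) in 50mM Tris acetate pH 7.5, 10mM Mg acetate, 0.01% Tween-20, 0.05% BSA with 10uM D-luciferin and 10uM ATP. Compounds titrated qHTS. Luminescence imaged on CCD.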
Npr1 antag conf = hNpr1 antagonism, confirmation assay; actives 76% (n = 1,400); HEK293 hNpr1 cGMP GloSensor luminescence, ANP-stimulated; shares compounds with NPR1 antag; Potency, µM (highest dose often 57.6 µM), inactives show at the top dose activity change, negative = inhibition, actives largely listed as inhibitors; calls by dose curve; further: nearly all actives have a fitted effect of over 70% in size
Npr2 selectivity = selectivity test of Npr1 antagonists against human Npr2 | AID 1347046 | shares compounds with NPR1 antag | Potency, µM (titrated, usually from 57.6 µM), without a hit: at the highest dose activity change, negative = inhibition, usual class: inhibitors | actives 67% (n = 1,400) | HEK293 hNpr2 GloSensor cGMP luminescence, CNP-stimulated; calls by dose curve; further: nearly all actives have a fitted effect of over 70% in size
FLuc inh counter = inhibits firefly luciferase, false Npr1 antagonist flag; shares compounds with NPR1 antag; purified FLuc enzyme, luminescence, Km substrate; Potency, µM (doses to about 57.6 µM), for inactives: at the top dose activity change, negative = inhibition, most hits filed as inhibitors; actives 0.7% (n = 1,400); AID 1347047; further: 0% is about no effect
GloSensor ctrl = reduces cGMP signal in GloSensor control cells; shares compounds with NPR1 antag; HEK293 GloSensor cGMP, SNP-stimulated, luminescence; Potency, µM (doses to about 57.6 µM), inactives show at the top dose activity change, negative = inhibition, most hits filed as inhibitors; actives 69% (n = 1,400); calls by dose curve; further: on the % scale 0 is the no-effect control and ±100 the full control effect; nearly all actives have a fitted effect of over 70% in size
Starred values were filed as active, the others as inactive; [ ] = another dose, or the depositor's remark. Unless noted, the call rests on the fitted dose curve; in most records, active means well fitted curve in the direction sought with a large enough effect; inconclusive means small, poorly fitted or top-dose-only effect, or another doubt; inactive means no such curve, though single readings can be large; an effect the other way counts as inactive or inconclusive. Potency means the concentration at half of the fitted maximal effect.

`N#Cc1cccc(-c2ccnc(N[C@H]3CO[C@H]4[C@@H]3OC[C@H]4OC(=O)Nc3ccccc3)n2)c1` gave SNCA expr inhib 68.8%, HEK293 tox -28.4%, 3T3 cytotox -12.0%, NPR1 antag -10.1%, SNCA viab count -2.2% and FLuc inh inconclusive.
Screening Cc1nc2ccccn2c1C(=O)NC(C)c1cnn(-c2ccccn2)c1C (configuration not stated) returned SNCA expr inhib -18.4%, HEK293 tox inconclusive, 3T3 cytotox inconclusive, NPR1 antag 4.47µM*, SNCA viab count -14.1%, FLuc inh inactive, Npr1 antag conf 6.11µM*, Npr2 selectivity 9.68µM*, FLuc inh counter 6.5% and GloSensor ctrl 4.85µM*.
For CCCN1C(=O)Cc2cc(C(=O)NC(C)c3ccc(OCC)cc3)ccc21 (configuration not stated) the results were SNCA expr inhib -18.0%, HEK293 tox inconclusive, 3T3 cytotox inconclusive, NPR1 antag inconclusive, SNCA viab count 8.8%, FLuc inh inactive, Npr1 antag conf inconclusive, Npr2 selectivity inconclusive, FLuc inh counter 2.0% and GloSensor ctrl inconclusive.
For CN1CCCC2(CCN(C(=O)c3sccc3S(N)(=O)=O)C2)C1=O (configuration not stated) the results were SNCA expr inhib 3.1%, HEK293 tox -8.8%, 3T3 cytotox -21.4%, NPR1 antag 3.6%, SNCA viab count 11.0% and FLuc inh inactive.
O=C1CCC2(CCCO2)CCN1Cc1cccc(F)c1 (configuration not stated) was read as SNCA expr inhib -17.9%, HEK293 tox -0.5%, 3T3 cytotox -18.7%, NPR1 antag 5.6%, SNCA viab count -2.3% and FLuc inh inactive.
`CC(=O)N1CCc2cc(S(=O)(=O)NCCCC(=O)N3CCC(CCOc4ccccc4)C3)ccc21` (configuration not stated) gave SNCA expr inhib inconclusive, HEK293 tox inconclusive, 3T3 cytotox inconclusive, NPR1 antag 5.62µM*, SNCA viab count -5.2%, FLuc inh inactive, Npr1 antag conf 5.44µM*, Npr2 selectivity 6.11µM*, FLuc inh counter 7.5% and GloSensor ctrl 4.85µM*.
COc1ccc(NC(=O)c2cc3n(n2)CC(c2ccc4c(c2)OCO4)OC3)cc1Cl (configuration not stated) was read as SNCA expr inhib -11.8%, HEK293 tox inconclusive, 3T3 cytotox -4.2%, NPR1 antag inconclusive, SNCA viab count -4.0%, FLuc inh inactive, Npr1 antag conf inconclusive, Npr2 selectivity -26.3%, FLuc inh counter -3.7% and GloSensor ctrl inconclusive.
Screening COc1ccc(Nc2ccnc(N3CCN([S+](=O)([O-])c4ccc(C)cc4)CC3)n2)cc1 returned SNCA expr inhib -7.9%, HEK293 tox -27.9%, 3T3 cytotox inconclusive and SNCA viab count -14.2%.
`C[C@H](NC(=O)CCc1nc2ccccc2c(=O)[nH]1)c1ccccc1` gave SNCA viab count 19.5%.
`Cc1ccccc1CC(=O)N1CCC2(CC1)NC(=O)N(c1ccc(F)cc1)N2` gave SNCA expr inhib 51.3%, HEK293 tox inconclusive, 3T3 cytotox inconclusive, NPR1 antag 11.2µM*, SNCA viab count -16.4%, FLuc inh inactive, Npr1 antag conf 17.2µM*, Npr2 selectivity 21.7µM*, FLuc inh counter -20.6% and GloSensor ctrl 19.3µM*.
CCCS(=O)(=O)N1CCC(N2C(=O)C3(CCCCC3)C2c2ccncc2)CC1 (configuration not stated) was read as SNCA expr inhib 12.0%, HEK293 tox -26.2%, 3T3 cytotox -6.8%, NPR1 antag 0.9%, SNCA viab count -4.0%[12.5 µM] and FLuc inh inactive.
`Clc1cnccc1CN1CCNc2cnc(-c3ccccc3)cc2C1` gave SNCA expr inhib inconclusive, HEK293 tox inconclusive, 3T3 cytotox inconclusive, NPR1 antag 28.2µM*, SNCA viab count -5.0%[87.6 µM], FLuc inh inactive, Npr1 antag conf 31.4µM*, Npr2 selectivity 35.3µM*, FLuc inh counter -0.7%[86.2 µM] and GloSensor ctrl 31.4µM*.
COc1ccc(CNC(=O)c2c(C)noc2-c2cc(OC)cc(OC)c2)cc1 was read as SNCA expr inhib 24.9%, HEK293 tox inconclusive, 3T3 cytotox -6.8%, NPR1 antag -1.8%, SNCA viab count 1.3% and FLuc inh inactive.
Screening COc1ccccc1C(CC(=O)NCC(C)C)c1cn(C)c2ccccc12 (configuration not stated) returned SNCA expr inhib -0.4%, HEK293 tox inconclusive, 3T3 cytotox -11.5%, NPR1 antag inconclusive, SNCA viab count -1.2%, FLuc inh inactive, Npr1 antag conf inconclusive, Npr2 selectivity inconclusive, FLuc inh counter -2.3% and GloSensor ctrl -21.2%.
`COc1cc(NC(=O)Cn2c(C)cc3nc4n(c(=O)c32)CCC4)cc(OC)c1OC` gave SNCA expr inhib 29.9%, HEK293 tox 5.5%, 3T3 cytotox -2.2%, NPR1 antag -0.1%, SNCA viab count 1.6% and FLuc inh inactive.
For CC1(C)C[C@H](NC(=O)c2cccnc2)[C@@]2(CCC(=O)NCCN3CCOCC3)CC[C@](C)(O)C[C@@H]12 the results were SNCA expr inhib -13.2%, HEK293 tox 1.5%, 3T3 cytotox -20.6%, NPR1 antag 0.4%, SNCA viab count 6.9% and FLuc inh inactive.
For CC(C)(C)CC(=O)N1CCCC(C(=O)Nc2cccc(-c3ccc(F)cc3)c2)C1 (configuration not stated) the results were SNCA expr inhib -0.2%, HEK293 tox inconclusive, 3T3 cytotox inconclusive, NPR1 antag -11.1%, SNCA viab count 5.0% and FLuc inh inactive.
